Only a part of the results of these assays is listed, not drawn at random.
Target: T1, Protein RecA (Mycobacterium tuberculosis) (UniProt P9WHJ3)
T1 sequence (whole entry): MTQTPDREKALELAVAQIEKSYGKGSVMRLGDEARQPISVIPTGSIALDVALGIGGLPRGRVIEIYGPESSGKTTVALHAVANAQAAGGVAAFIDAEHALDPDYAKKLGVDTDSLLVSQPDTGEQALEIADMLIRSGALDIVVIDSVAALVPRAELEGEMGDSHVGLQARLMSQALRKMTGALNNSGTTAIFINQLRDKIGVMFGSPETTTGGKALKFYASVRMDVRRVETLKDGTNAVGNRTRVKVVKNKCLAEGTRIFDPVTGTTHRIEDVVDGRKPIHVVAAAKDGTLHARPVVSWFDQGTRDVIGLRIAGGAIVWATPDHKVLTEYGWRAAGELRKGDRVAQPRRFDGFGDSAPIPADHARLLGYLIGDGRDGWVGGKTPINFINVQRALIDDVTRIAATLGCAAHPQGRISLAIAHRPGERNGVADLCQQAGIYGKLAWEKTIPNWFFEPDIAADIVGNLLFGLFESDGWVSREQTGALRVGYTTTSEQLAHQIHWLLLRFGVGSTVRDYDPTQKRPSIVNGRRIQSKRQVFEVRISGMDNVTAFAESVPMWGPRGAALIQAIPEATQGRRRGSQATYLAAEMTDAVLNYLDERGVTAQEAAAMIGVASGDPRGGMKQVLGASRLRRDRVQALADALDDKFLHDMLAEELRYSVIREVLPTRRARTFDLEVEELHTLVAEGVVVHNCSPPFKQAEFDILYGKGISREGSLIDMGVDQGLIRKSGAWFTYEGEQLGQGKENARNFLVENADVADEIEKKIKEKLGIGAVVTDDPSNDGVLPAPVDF
Experiment: M. tuberculosis H37Rv growth inhibition, dose response, strain H37Rv (AID 489010); call rule not given here;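 further: whole Mycobacterium tuberculosis cells grown in culture and not purified RecA protein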
Assay type: functional

Row | SMILES | IC90
1 | CC(C)(C)c1csc(Sc2ccc([N+](=O)[O-])cn2)n1 | > 100 µM (active)
2 | Clc1ccc(-n2nnnc2Sc2ncnc3sccc23)cc1 | 9.74 µM (active)
3 | O=C(NC(N=C(S)Nc1ccc(Cl)cc1Cl)C(Cl)(Cl)Cl)c1cccc([N+](=O)[O-])c1 (stereo not drawn) | 15.2 µM (active)
4 | COC(=O)c1c(C)oc2ccc(N(C(=O)c3ccncc3)S(=O)(=O)c3ccc4ccccc4c3)cc12 | > 100 µM (active)
5 | COc1ccc(N(C(=O)CCl)C(C(=O)NCCc2ccccc2)c2cccs2)cc1 (stereo not drawn) | 22.9 µM (active)
6 | CCn1nc(/C=C/c2ccccc2)nc2c(=O)n(C)c(=O)nc1-2 | 15.4 µM (active)
7 | COc1cc2c(cc1OC)-c1c(OC)c(OC)cc3c1C(C2)N(C)CC3 (stereo not drawn) | 40.2 µM (active)
8 | O=C(NC1CCCCC1)C(c1cccnc1)N(C(=O)CCl)c1cccc(Cl)c1 (stereo not drawn) | 28 µM (active)
9 | Cc1ccc(C(=O)Oc2ccc([N+](=O)[O-])cc2)cc1S(=O)(=O)N1CCCCCC1 | > 100 µM (active)
10 | O=C(OCn1ncc(Cl)c(Cl)c1=O)c1ccccc1Cl | > 100 µM (active)
11 | O=C(CCl)N(c1ccc(Cl)cc1)c1c[nH]c2ccccc12 | 4.5 µM (active)
12 | CC(C)(C)C1CCc2sc(C(=O)NNC(=O)CCl)cc2C1 (stereo not drawn) | 33.3 µM (active)
13 | COc1cccc(N(C(=O)CCl)C(C(=O)NCCc2ccccc2)c2cccs2)c1 (stereo not drawn) | 32 µM (active)
14 | COC(=O)c1sc(-c2ccc(Cl)cc2)cc1NC(=O)/C=C/C(=O)O | > 100 µM (active)
15 | CSc1nnc(NC(=O)c2nc(S(=O)(=O)Cc3ccccc3F)ncc2Cl)s1 | > 100 µM (active)
16 | Cc1oc2c(c1C(=O)N1CCOCC1)C(=O)c1ccccc1C2=O | 35.2 µM (active)
17 | O=C(NC1=C(NC2CCS(=O)(=O)C2)C(=O)c2ccccc2C1=O)c1ccccc1 (stereo not drawn) | > 100 µM (active)

Row | SMILES | IC90
18 | Cc1ccc(C(=O)OCn2ncc(Cl)c(Cl)c2=O)cc1 | > 100 µM (active)
19 | Cc1nn(-c2ccccc2)c(Cl)c1CN(C(=O)CCl)c1ccc(Cl)cc1 | 8.54 µM (active)
20 | CN(C1=C(NC(=O)c2ccc(Cl)cc2)C(=O)c2ccccc2C1=O)c1ccccc1 | 16.7 µM (active)
21 | Cc1[nH]n(-c2ccccc2)c(=O)c1C(C[N+](=O)[O-])c1ccc(F)cc1 (stereo not drawn) | 32.8 µM (active)
22 | CCCCCCCCCCn1c2c(c(=N)c3c1CCC3)CCC2 | 3.39 µM (active)
23 | COc1cc2c(cc1OC)C(c1cc(Br)ccc1F)N(C(=O)CCl)CC2 (stereo not drawn) | 12.1 µM (active)
24 | C/C(=N\NC(=O)c1ccncc1)c1cc2ccccc2oc1=O | 0.43 µM (active)
25 | CC1=NNC(=O)C1Cc1c(Cl)cccc1Cl (stereo not drawn) | > 100 µM (active)
26 | Cc1cc(C)cc(Cn2ncc(Cl)c(Cl)c2=O)c1 | 25.7 µM (active)
27 | Cc1ccc(Sc2ccc(NC(=O)CCl)cc2)c(C)c1 | 66.3 µM (active)
28 | COc1cc(NCCCCCCCN)c2ncccc2c1 | 57.8 µM (active)
29 | COc1ccc(C(=O)c2c(C(F)(F)F)oc3c2C(=O)c2ccccc2C3=O)cc1OC | 13.8 µM (active)
30 | O=C(Cc1ccccc1)c1c[nH]c(C(=O)C(Cl)(Cl)Cl)c1 | > 100 µM (active)
31 | Cc1cc(Br)c2c(c1)/C(=C/C(=O)c1cccs1)C(=O)N2 | > 100 µM (active)
32 | Fc1ccc(Oc2nc(-c3ccccc3)nnc2C(F)(F)F)cc1 | > 100 µM (active)
33 | O=C(CCl)N1c2ccccc2OCC1c1ccccc1 (stereo not drawn) | 4.03 µM (active)

From ChEMBL document CHEMBL1201862, “PubChem BioAssay data set” (2004)
